Bioassay records from PubChem BioAssay.
This is a sample that favours compounds with a hit; in the whole collection about 3.8% have one here.
GCN5L2 inh – GCN5L2 (KAT2A) acetyltransferase inhibition | Q92830 | GCN5L2 HAT assay, ThioGlo1 CoA-SH fluorescence | Potency, µM (doses to about 58.9 µM), for inactives: top-dose activity change, negative = inhibition, usual class: inhibitors | hit rate 0.21% among 390,000
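Preincubate 20nM GCN5L2 with compound 15 min, RT → add 50uM ThioGlo1 + 75uM H3(1-25) + 70uM acetyl-CoA → read fluorescence 0 and 20 min. Primary qHTS; fluorescent artifacts likely.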
GLS inhibitor – inhibitors of human glutaminase (GLS) | Potency, µM (top dose mostly 45.5 µM), for the others: top-dose activity change, negative = inhibition, usual class: inhibitors | hit rate 0.21% among 410,000 | GLS enzymatic activity, qHTS titration | O94925
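Compounds were pin-transferred onto hKGA, after which L-glutamine (1 mM solution) and a detection mix of glutamate oxidase, HRP and Amplex Red were added. Initial and 30 min RT fluorescence reads were collected.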
Sfp PPTase inh – blocks B. subtilis Sfp PPTase activity. Biochemical Sfp PPTase activity, qHTS. Q9F4F7. Potency, µM, without a hit: largest response in the series, negative = inhibition, most hits filed as inhibitors. hit rate 3.5% among 310,000;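 further: the enzyme is Sfp with the accession as filed and its product quenches rhodamine fluorescence; 0% = enzyme reaction without inhibitor and -100% = no enzyme wells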
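With Hepes-Na pH 7.6 buffer containing 10 mM MgCl2, Sfp (15 nM) modified BHQ-2-YbbR (12.5 uM) using rhodamine-CoA (5 uM). Two reads 30 minutes apart at 525/598 nm yielded each well's rate.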
VDR inh – inhibitors of human vitamin D receptor; AID 504847; VDR-SRC2-3 peptide fluorescence polarization, 2 h; hit rate 0.93% among 400,000; Potency, µM, inactives show max response, negative = inhibition, actives largely listed as inhibitors
Target sequence (P11473 whole entry, looked up): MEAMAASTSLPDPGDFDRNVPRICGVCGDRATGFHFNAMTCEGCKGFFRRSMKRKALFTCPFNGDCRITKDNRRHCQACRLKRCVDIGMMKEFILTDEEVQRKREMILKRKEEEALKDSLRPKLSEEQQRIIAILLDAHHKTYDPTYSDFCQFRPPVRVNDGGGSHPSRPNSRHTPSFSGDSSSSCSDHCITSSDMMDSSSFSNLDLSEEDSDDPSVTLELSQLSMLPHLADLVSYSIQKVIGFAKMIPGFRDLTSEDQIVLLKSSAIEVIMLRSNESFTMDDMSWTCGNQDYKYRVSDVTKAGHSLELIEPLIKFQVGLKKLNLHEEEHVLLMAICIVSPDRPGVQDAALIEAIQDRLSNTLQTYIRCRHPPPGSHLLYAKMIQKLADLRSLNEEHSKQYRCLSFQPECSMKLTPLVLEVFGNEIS
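Fluorescence polarization assay measuring small-molecule disruption of VDR binding to the coregulator peptide SRC2-3. Compounds were pin-transferred (23 nl) into the reagent mix and incubated 2 h at room temperature before reading.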
rTrxR1 inhibitor – blocks rat thioredoxin reductase 1; O89049; recombinant rTrxR1, NADPH fluorescence consumption, selenite substrate; Potency, µM (top dose mostly 114 µM), for inactives: at the highest dose activity change, negative = inhibition, usual class: inhibitors; hit rate 1% among 390,000; AID 588453; further: nearly all actives have a fitted effect of over 65% in size
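Rat TrxR1 (90 nM in the dispensed reagent) was pre-reduced with 400 uM NADPH for 5 min at room temperature, then incubated with compound for 15 min. After 400 uM selenite was added, NADPH fluorescence (Ex 340/Em 450 nm) was followed for 8 min.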
TrxR1 substrate – is turned over as a substrate by rat TrxR1 | O89049 | purified TrxR1 substrate turnover, NADPH consumption readout | Potency, µM (doses to about 114 µM), for the others: at the top dose activity change, negative = substrate turnover | hit rate 0.01% among 390,000; further: nearly all actives have a fitted effect of over 50% in size
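Rat TrxR1, dispensed at 90 nM, was prereduced with 400 uM NADPH (final) for 5 min at ~22 deg C, then incubated with compound 15 min before 400 uM selenite. A first-read NADPH fluorescence drop versus no-compound background flagged substrates.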
An asterisk follows results filed as active; ? = inconclusive; . = no result given; [ ] = dose if it differs, or a comment. The call rests on the fitted dose curve; in most records, active means well fitted curve in the direction sought with a large enough effect; inconclusive means small, poorly fitted or top-dose-only effect, or another doubt; inactive means no such curve, though single readings can be large; an effect the other way counts as inactive or inconclusive. Unless noted, on the % scale 0 is the no-effect control and ±100 the full control effect; potency means the concentration at half of the fitted maximal effect.

SMILES | GCN5L2 inh | GLS inhibitor | Sfp PPTase inh | VDR inh | rTrxR1 inhibitor | TrxR1 substrate
O=C(NC(N1CCOCC1)C(Cl)(Cl)Cl)c1ccc(F)cc1 (stereo not drawn) | -3% | 0% | 9% | -10% | -38% | 13%[57.1 µM]
CC1CCN(S(=O)(=O)c2ccc(NC(=O)[C@@H]3CCCC[C@@H]3C(=O)O)cc2)CC1 | 1% | -2% | 18% | 9% | 4%[57.1 µM] | 2%[57.1 µM]
Cc1cccc(C)c1NC(=O)CN1C(=O)S/C(=C\c2cccn2-c2cccc(C(=O)O)c2)C1=O | -12% | -11% | -17% | -16% | -16% | -4%
COc1cc(OC)nc(-n2ncc(Br)c(Br)c2=O)n1 | 2% | 75% | 4% | -22% | 3.5µM* | 6%
CC(Oc1ccc(F)cc1)C(=O)Nc1cccc(-c2nn[nH]n2)c1 (stereo not drawn) | -19% | -2% | 32µM* | ? | -12% | -9%
C=CCN(CC=C)C(=S)Nc1ccc2nsnc2c1 | -18% | 13% | 13µM* | -21% | -3%[57.1 µM] | -7%
CSc1ncc(Cl)c(C(=O)Nc2ccc(C)c(C)c2)n1 | -5% | -1% | 3% | 7% | 23% | 4%
COC(=O)C(C)(N)Cc1ccc(O)cc1 (stereo not drawn) | -4% | 20% | . | 11% | 17%[57.1 µM] | 17%[57.1 µM]
O=C(CBr)c1ccc([N+](=O)[O-])c(CS(=O)(=O)c2ccc(Cl)cc2)c1 | 18% | -6% | 56µM* | 35µM* | ? | 3%[57.1 µM]
Cc1ccc(CN(Cc2ccccc2)C(=S)Nc2ccccc2C)o1 | -1% | 0% | 13% | -25% | 12%[57.1 µM] | 13%[57.1 µM]
Cc1ccc(-c2nc3ccccc3o2)cc1NC(=O)COc1ccccc1C | . | . | . | . | 42% | 19%
COc1ccc(C(C)=O)cc1CSc1nc2cc(C(=O)O)ccc2c(=O)n1Cc1ccccc1 | -7% | 0% | -8% | -6% | 28µM* | -3%
O=C(CSc1ccc(Cl)cc1)NCc1ccco1 | -4% | 6% | 89µM* | -9% | 23% | 6%
COc1ccc(NC(=O)Nc2sc(=S)n(C)c2C)cc1 | -1% | -24% | 20µM* | -2% | 0%[57.1 µM] | 3%[57.1 µM]
COc1ccc(C(=O)N2CCC(C(=O)Nc3ccc(OC)cc3OC)CC2)cc1 | -8% | 11% | . | 2% | 17% | 3%
O=C(NC(=S)Nc1ccccc1C(=O)O)c1ccc2ccccc2c1 | ? | -8% | 45µM* | -26% | -23% | 7%
O=C(CNCc1cccnc1)Nc1cc(C(F)(F)F)ccc1N1CCOCC1 | -12% | 3% | 56µM* | -14% | 3% | -7%
Nc1ccccc1C(=O)N(Cc1ccccc1)Cc1ccccc1 | -6% | 1% | 27% | -21% | 12% | 11%
O=C(/C=C/c1ccco1)NC(=S)Nc1ccc(C(=O)O)cc1 | -4% | -4% | 56µM* | -10% | 40µM* | -13%
CCOC(=O)N1CCc2c(sc(NC(=O)c3ccc(Cl)s3)c2C(N)=O)C1 | 1% | . | 50µM* | . | . | .
CN(C(=O)c1cc2nc(-c3ccco3)cc(C(F)(F)F)n2n1)C1CCCCC1 | -6% | -2% | 50µM* | -8% | -18% | 16%
CC(=O)C1=C(O)C(=O)N(CCCO)C1c1ccccc1 (stereo not drawn) | 2% | 8% | 71µM* | -1% | -4% | 2%
CN=C(c1ccco1)n1c(=S)nc(-c2ccco2)n(C)c1=S | -20% | 15% | 18µM* | ? | ? | 1%
COCc1nnc(NC(=O)C2CCN(C(=O)c3ccco3)CC2)s1 | -4% | 10% | 50µM* | -8% | 17%[57.1 µM] | 3%[57.1 µM]
C=CCNC(=S)Nc1cccc2ccccc12 | 4% | -19% | 79µM* | 10% | -5% | 40%[57.1 µM]
SMILES | GCN5L2 inh | GLS inhibitor | Sfp PPTase inh | VDR inh | rTrxR1 inhibitor | TrxR1 substrate
C=CCC(C)(O)c1cccc(C(F)(F)F)c1 (stereo not drawn) | . | . | -8% | -3% | . | .
O=S(=O)(CCSc1nc2ccccc2o1)c1nc2ccccc2s1 | -14% | -2% | 9% | -25% | 1.1µM* | 3%[57.1 µM]
Oc1ccc(C2C[C@H]3CC[C@@H]2C3)cc1O (stereo partly drawn) | -4% | ? | 22µM* | -13% | ? | 11%[57.1 µM]
Cc1cc(C)cc(NC(=O)c2cccc(C(=O)Nc3cc(C)cc(C)c3)n2)c1 | -2% | 6% | 56µM* | -3% | 7%[57.1 µM] | 6%[57.1 µM]
O=C(c1ccc(S(=O)(=O)Nc2ccccc2)cc1)N1CCOCC1 | -1% | 3% | 9% | -2% | 18%[57.1 µM] | 16%[57.1 µM]
C=CCCC(=O)NC1CCCc2c1cnn2-c1ccccc1F (stereo not drawn) | 2% | -1% | 3% | -13% | 15% | 0%
O=C(CCSCc1ccccc1F)N1CCN(c2ccccn2)CC1 | 1% | 3% | 10% | -4% | 11% | 9%
COc1ccc(Cl)cc1S(=O)(=O)n1c([N+](=O)[O-])cnc1C | -26% | -10% | 71µM* | -8% | 5% | -7%
COC(=O)C[C@H]1c2ccc(C(F)(F)F)cc2S(=O)(=O)N1Cc1ccccc1 | . | 12% | . | -3% | 3%[57.1 µM] | 5%[57.1 µM]
CC1(C)Cc2c(sc3ncn4c(=S)[nH]nc4c23)CO1 | 22µM* | 13µM* | 45µM* | ? | -6%[57.1 µM] | 1%[57.1 µM]
O=C(O)c1ccc(NC(=S)NC(=O)c2ccc3ccccc3c2)cc1 | ? | 2% | -2% | -12% | ? | 3%
O=c1cc(-c2ccccc2)oc2c1ccc1ccccc12 | . | . | 45µM* | . | . | .
O=S(=O)(Nc1cccnc1)c1cccc(Cl)c1 | 4% | 16% | 17% | -9% | 5% | 9%
CC1Nc2ccc(Cl)cc2S(=O)(=O)N1 (stereo not drawn) | 0% | . | 2% | -4% | . | .
COc1ccc(CCNC(=O)COc2cccc3c2OC(C)(C)C3)cc1OC | 1% | 0% | . | -23% | -2% | -4%
O=C1C=CC(=O)N1c1ccccc1N1C(=O)C=CC1=O | . | ? | . | 3.2µM* | 0.32µM* | 4%
CC(C)Oc1ccc(C(=O)NCC(=O)OCC(=O)N(C)Cc2cccs2)cc1 | -2% | -14% | 19% | 9% | 21%[57.1 µM] | 7%[57.1 µM]
CC1(C)CC(=O)C(CC2C(=O)CC(C)(C)CC2=O)C(=O)C1 | 1% | 5% | -14% | -2% | 9%[11.4 µM] | 9%[57.1 µM]
O=C(c1ccccc1F)N1CCCC(C(=O)N2CCN(c3ccccc3)CC2)C1 (stereo not drawn) | 2% | 0% | -7% | -2% | 14%[57.1 µM] | 1%[57.1 µM]
Cc1nn(-c2ccccc2)c(Cl)c1/C=N/NC(=O)OC(C)(C)C | -3% | 9% | 28% | -10% | -13% | -17%
Cc1cccc(CSCc2ccc(C(=O)O)o2)c1 | 4% | 6% | -4% | -6% | 0% | 5%
CCOC(=O)CNC(=O)c1sc2ncnc(N3CCc4ccccc4C3)c2c1C | -18% | 9% | -22% | 3% | -18% | -7%
COC(=O)Cc1ccc(NC(=S)N2CCCCC2C)cc1 (stereo not drawn) | -1% | 2% | -3% | -5% | -10%[57.1 µM] | 5%[57.1 µM]
